Experiment [1] can be described thus: qHTS profiling of the MIPE4 collection as inhibitors of Plasmodium falciparum (3D7) proliferation (AID 743344).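 Note: scaled between DMSO vehicle wells and 0.29 µM artemisinin as full inhibition.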 The note with it: P. falciparum 3D7 in erythrocytes, SYBR Green DNA fluorescence, 72 h; at 28.5 µM unless noted. Put shortly: (§1)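 Erythrocytes infected with P. falciparum (0.3% parasitemia, 2.5% hematocrit) incubated with compounds 72 h at 37 C, 5% CO2. Lysis with saponin/Triton buffer containing SYBR Green I, overnight at room temperature in the dark; DNA fluorescence (485/535 nm) normalised to 0.29 uM artemisinin and DMSO.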
For orientation: In qHTS, concentration-response curves come from the screen itself.

A short description of experiment [2]: qHTS profiling of the MIPE4 collection as inhibitors of Plasmodium falciparum (DD2) proliferation (AID 743345). To be noted: P. falciparum Dd2 in erythrocytes, SYBR Green DNA, 72 h; at 28.5 µM unless noted. In a few lines: as §1
The nature of experiment [3]: qHTS profiling of the MIPE4 collection as inhibitors of Plasmodium falciparum (DD2) proliferation (Rep 2) (AID 743346). To be noted: P. falciparum Dd2 in erythrocytes, SYBR Green DNA, 72 h; at 28.5 µM unless noted. Put shortly: as §1
The nature of experiment [4]: qHTS profiling of the MIPE4 collection as inhibitors of Plasmodium falciparum (HB3) proliferation (AID 743347).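 Note: plate controls were DMSO vehicle wells for no effect and artemisinin wells for full effect.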 The note with it: P. falciparum HB3 in erythrocytes, SYBR Green DNA, 72 h; at 28.5 µM unless noted. In a few lines:
as §1

Experiment [5] can be described thus: High-throughput drug toxicity screening in the BPDCN cell line Gen2.2 (AID 1224824).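 Note: cells exposed to compounds for 48 h before reading.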 To be noted: Gen2.2 BPDCN cells; at 45.8 µM (top of the series) unless noted. Put shortly:
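Gen2.2 cells, 500 per well in phenol red-free RPMI with 10% FBS, exposed to compounds 48 h at 37 C, 5% CO2; viability by CellTiter-Glo luminescence. Percent activity scaled to DMSO (100%) and 9.2 uM bortezomib final (0%).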

The nature of experiment [6]: High-throughput drug toxicity screening in the BPDCN cell line Cal-1 (AID 1224825). The note with it: Cal-1 BPDCN cell viability, qHTS; at 45.8 µM (top of the series) unless noted. In a few lines: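 Exponentially growing Cal-1 cells, 500 per well in phenol red-free RPMI with 10% FBS, were exposed to compounds for 48 h at 37 °C, 5% CO2. Viability was read by CellTiter-Glo luminescence and normalised to DMSO (100%) and 9.2 uM bortezomib (0%).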

Experiment [7] can be described thus: qHTS assay for measurement of the activity of small molecule inhibitors on Zika virus induced Caspase-3 activity in human astrocytoma cells (AID 1224859; active = well fitted inhibition curve with a large enough effect;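 note: plate controls were ZIKV-infected untreated cells for no effect and uninfected cells for full effect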). Put shortly:
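Percent inhibition of virus-induced caspase-3/7 signal is calculated against uninfected and ZIKV-infected control cells. Cells are SNB-19, infected at 2 FFU/cell for 6 h after 1 h compound exposure.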

Experiment [8] is described as follows: qHTS Screen of the MIPE 4.0 Collection Against Ewings Sarcoma (TC71) (AID 1259253; active = well fitted inhibition curve with a large enough effect; note: nearly all actives have a fitted effect of over 40% in size; note: potency is the fitted concentration of half-maximal effect). Put shortly:
(§2)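 Here, cells in 5% FBS RPMI were exposed for two days (48 h) to compound dilutions added four hours after plating. ATP-based CellTiter-Glo luminescence measured viability, normalized to vehicle and no-cell blanks.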

Experiment [9] is described as follows: qHTS Screen of the MIPE 4.0 Collection Against Ewings Sarcoma (EW8) (AID 1259255; active = well fitted inhibition curve with a large enough effect; note: potency is the fitted concentration of half-maximal effect; nearly all actives have a fitted effect of over 35% in size). Put shortly:
as §2

Experiment [10] can be described thus: qHTS Screen of the MIPE 4.0 Collection Against Ewings Sarcoma (TC32) (AID 1259256; active = well fitted inhibition curve with a large enough effect; note: nearly all actives have a fitted effect of over 45% in size; note: potency is the fitted concentration of half-maximal effect). Put shortly:
as §2

Experiment [11] in a line: qHTS Screen of the MIPE 4.0 Collection Against Ewings Sarcoma (RDES) (AID 1259252; active = well fitted inhibition curve with a large enough effect; note: nearly all actives have a fitted effect of over 35% in size; note: potency is the fitted concentration of half-maximal effect). In a few lines: as §2
Experiment [12] can be described thus: qHTS assay for measurement of the activity of small molecule inhibitors on Zika virus induced Caspase-3 activity in human iPSC derived neural progenitor cells (hNPCs) (AID 1224857; active = well fitted inhibition curve with a large enough effect; note: nearly all actives have a fitted effect of over 65% in size; note: potency is the fitted concentration of half-maximal effect). Put shortly: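 Cells were plated at 350 per well and grown 16 to 20 hours. Compound pretreatment lasted one hour, after which ZIKV (2 FFU/cell) was added for 6 hours. Percent inhibition was normalized between uninfected and infected controls.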

SMILES strings stand for the structures. Inconclusive results are not listed. Activity calls are given as the source filed them. Unless noted, the rule behind the calls is not given here.

The molecule `CCNC(=O)CCCC=CC[C@@H]1[C@H](C=CC(O)CCc2ccccc2)[C@@H](O)C[C@@H]1O` (some centres not stated) showed a parasite growth, % of DMSO control in experiment [1] of 63.1%. Besides, in experiment [2], the parasite growth remaining, % of DMSO control (lower = more inhibition) came to 127%. In experiment [3], the parasite growth, % of control (lower = inhibition) is 60.3%. Also, the growth, % of control in [4] is 74.9%. Moreover, the cell viability, % of control (lower = more cytotoxic) in experiment [5] was found to be 108%. Moreover, the viability (% of control) in experiment [6] came to 21%. The Potency result in [7], in experiment [8] and in experiment [10] was “inactive” each time. The Potency in experiment [9] is 23.5 µM (active).

For `CCCCC[C@H](O)C=C[C@H]1[C@H](O)CC(=O)[C@H]1CC=CCCCC(=O)O`, in [1], the parasite growth, % of DMSO control came out at 86%. Further, the parasite growth remaining, % of DMSO control (lower = more inhibition) in [2] was 11.2%. The parasite growth, % of control (lower = inhibition) in experiment [3] came out at 56.3%. This molecule also registered a growth, % of control in [4] of 103%. The cell viability, % of control (lower = more cytotoxic) in experiment [5] turned out to be 31.5%. Moreover, in [6], the viability (% of control) was 23.7%. In addition, the Potency entry in experiment [7] and in experiment [11] was “inactive” in each case. Besides, the Potency in experiment [8] is 18.7 µM (active); in experiment [10], 20.9 µM (active).

For the molecule `C=C1[C@H](n2cnc3c(=O)[nH]c(N)nc32)C[C@H](O)[C@H]1CO`, in experiment [1], the parasite growth, % of DMSO control came to 53.5%. In experiment [2], the parasite growth remaining, % of DMSO control (lower = more inhibition) turned out to be 88%. The parasite growth, % of control (lower = inhibition) in [3] turned out to be 34.7%. For the same molecule, in experiment [4], the growth, % of control was 42.8%. Moreover, the cell viability, % of control (lower = more cytotoxic) in experiment [5] was 147%. In experiment [6], this molecule showed a viability (% of control) of 8.7%. Also, the Potency result in [7] and in experiment [10] was “inactive” each time. Also, the results for the Potency in experiment [11] and in [8] were 9.35 µM (active) and 14.8 µM (active), respectively.

In the case of `CO[C@H]1C=CO[C@@]2(C)Oc3c(C)c(O)c4c(O)c(c(C=NN5CCN(C)CC5)c(O)c4c3C2=O)NC(=O)C(C)=CC=C[C@H](C)[C@H](O)[C@@H](C)[C@@H](O)[C@@H](C)[C@H](OC(C)=O)[C@H]1C`, the parasite growth, % of DMSO control in [1] amounted to 5.51% [at 5.51 µM]. In addition, the parasite growth remaining, % of DMSO control (lower = more inhibition) in experiment [2] was 11.4% [at 5.51 µM]. The molecule further had a parasite growth, % of control (lower = inhibition) in experiment [3] of 10.3% [at 5.51 µM]. Besides, the growth, % of control in experiment [4] stood at 3.06% [at 5.51 µM]. The cell viability, % of control (lower = more cytotoxic) in experiment [5] was found to be 73% [at 15.3 µM]. The same molecule came in with a viability (% of control) in experiment [6] of 41.4% [at 15.3 µM]. Further, the Potency result in experiment [7] and in [11] was “inactive” each time.

With `CCC(C)SSc1ncc[nH]1` (configuration not stated), the parasite growth remaining, % of DMSO control (lower = more inhibition) in [2] amounted to 94.1%. The molecule further showed a parasite growth, % of control (lower = inhibition) in experiment [3] of 89.6%. In [4], this molecule registered a growth, % of control of 92.3%. Also, in experiment [5], the cell viability, % of control (lower = more cytotoxic) was found to be 7.07%. Also, the Potency was 26.4 µM (active) in [12], 23.5 µM (active) in [11], 26.4 µM (active) in experiment [8] and 11.8 µM (active) in experiment [9]. The Potency result in experiment [7] was “inactive”.

For the molecule `Cc1c(-c2cccc3c(CCCOc4cccc5ccccc45)c(C(=O)O)n(Cc4cccnc4)c23)c(COc2ccc(N3CCN([S+](=O)([O-])N(C)C)CC3)cc2)nn1C`, the parasite growth, % of DMSO control in experiment [1] came out at 5.78%. In addition, the parasite growth remaining, % of DMSO control (lower = more inhibition) in experiment [2] worked out at 7.43%. The same molecule yielded a parasite growth, % of control (lower = inhibition) in [3] of 15.4%. The molecule further showed a growth, % of control in experiment [4] of 4.06%. Also, in experiment [5], the cell viability, % of control (lower = more cytotoxic) turned out to be 121%. Also, the Potency result in experiment [12] and in [7] was “inactive” each time. For the same molecule, the Potency in experiment [11] is 16.6 µM (active); in experiment [8], 20.9 µM (active); in [10] it was 18.7 µM (active).
